Reference: ChEMBL document CHEMBL4296182, “CO-ADD screening of NIH NCI Diversity Set V”
For part of these data: Measured potencies and affinities stand elsewhere.

Legend:
[1] = system: Staphylococcus aureus; assay: Antibacterial activity against Staphylococcus aureus MRSA ATCC 43300 (CO-ADD:GP_020); MIC in CAMBH media using NBS plates, by Resazurin F(560/590); assay type: functional; settings: Concentration 20 uM, ASSAY_TEST Inhibition of Bacterial Growth, detection method Resazurin, Fluorescence (ex560/em590), MEDIA CAMHB, plate type 384well, CORNING #3640, time 18 hr
[2] = system: Acinetobacter baumannii; assay: Antibacterial activity against Acinetobacter baumannii ATCC 19606 (CO-ADD:GN_034); MIC in CAMBH media using NBS plates, by Resazurin F(560/590); assay type: functional; settings: Concentration 20 uM, ASSAY_TEST Inhibition of Bacterial Growth, detection method Resazurin, Fluorescence (ex560/em590), MEDIA CAMHB, plate type 384well, CORNING #3640, time 18 hr
[3] = system: Escherichia coli; assay: Antibacterial activity against Escherichia coli ATCC 25922 (CO-ADD:GN_001); MIC in CAMBH media using NBS plates, by Resazurin F(560/590); assay type: functional; settings: Concentration 20 uM, ASSAY_TEST Inhibition of Bacterial Growth, detection method Resazurin, Fluorescence (ex560/em590), MEDIA CAMHB, plate type 384well, CORNING #3640, time 18 hr
[4] = system: Klebsiella pneumoniae; settings: Concentration 20 uM; ASSAY_TEST Inhibition of Bacterial Growth; detection method Absorption (OD600); MEDIA CAMHB; plate type 384well; NBS; CORNING #3640; time 18 hr
[5] = system: Candida albicans; settings: 20 µM
[6] = system: Cryptococcus neoformans; settings: Concentration 20 uM; ASSAY_TEST Inhibition of Fungal Growth; detection method Resazurin; Absorption (OD600-OD570); plate type 384well; NBS; CORNING #3640

Brc1ccc(-c2csc(Nc3nc(-c4ccc(Br)cc4)cs3)n2)cc1
Inhibition [1]: 27.27%
Inhibition [2]: -8.44%
Inhibition [3]: 9.62%
Inhibition [4]: 1.43%
Inhibition [5]: 3.84%
Inhibition [6]: 3.42%

Clc1ccc2nc3ccccc3cc2c1
Inhibition [1]: 16.29%
Inhibition [2]: 9.09%
Inhibition [3]: 4.02%
Inhibition [4]: 9.96%
Inhibition [5]: 5.41%
Inhibition [6]: -4.77%

CCOC(=O)c1c(N=C(S)NC)sc2c1CCCC2
Inhibition [1]: -2.15%
Inhibition [2]: 0.51%
Inhibition [3]: 7.45%
Inhibition [4]: 1.7%
Inhibition [5]: 6.72%
Inhibition [6]: -11.99%

O=C1/C(=C/c2ccc([N+](=O)[O-])cc2)CCc2ccccc21
Inhibition [1]: 6.03%
Inhibition [2]: -4.9%
Inhibition [3]: 11.7%
Inhibition [4]: 8.24%
Inhibition [5]: 3.4%
Inhibition [6]: -8.15%

CCC1(C(=O)OC)CCc2c(cc(OC)c3ccccc23)C1=O (stereo not given)
Inhibition [1]: 5.5%
Inhibition [2]: -17.62%
Inhibition [3]: 8.82%
Inhibition [4]: 8.69%
Inhibition [5]: 3.67%
Inhibition [6]: -10.67%

CC(C)(C)n1nc(C2CC2)cc1NC(=O)Nc1ccc(Cl)cc1
Inhibition [1]: 0.51%
Inhibition [2]: 11.57%
Inhibition [3]: -11.06%
Inhibition [4]: 6.85%
Inhibition [5]: 4.6%
Inhibition [6]: 3.95%

CC(C1=C(CCN(C)C)Cc2ccccc21)c1ccccn1.O=C(O)/C=C\C(=O)O (stereo not given) [DIMETHINDENE MALEATE]
Inhibition [1]: 21.63%
Inhibition [2]: -11.43%
Inhibition [3]: 16.27%
Inhibition [4]: 18.33%
Inhibition [5]: 1.91%
Inhibition [6]: -1.76%

CCCCOc1ccc(Nc2cc(Cl)ccc2C(=O)O)cn1
Inhibition [1]: 11.44%
Inhibition [2]: 0.16%
Inhibition [3]: 4.02%
Inhibition [4]: 9.69%
Inhibition [5]: 10.4%
Inhibition [6]: -7.88%

OCC1(CO)COC2(CCCC2)N1
Inhibition [1]: 5.01%
Inhibition [2]: 0.7%
Inhibition [3]: 4.05%
Inhibition [4]: 19.67%
Inhibition [5]: -1.93%
Inhibition [6]: -8.24%

c1ccc(NCCSc2nc3ccccc3s2)cc1
Inhibition [1]: 32.95%
Inhibition [2]: -17.22%
Inhibition [3]: 10.16%
Inhibition [4]: 12.47%
Inhibition [5]: 3.32%
Inhibition [6]: 13.76%

Clc1cc2c(nn1)Nc1ccccc1S2
Inhibition [1]: -2.08%
Inhibition [2]: 9.37%
Inhibition [3]: 10.31%
Inhibition [4]: 10.14%
Inhibition [5]: 0.32%
Inhibition [6]: -16.64%

Oc1ccc(-c2nc3ccccc3s2)c(O)c1
Inhibition [1]: -7.97%
Inhibition [2]: -9.73%
Inhibition [3]: 5.22%
Inhibition [4]: 6.81%
Inhibition [5]: 13.4%
Inhibition [6]: -4.68%

NS(=O)(=O)c1cc2c(cc1Cl)NC(Cc1ccccc1)NS2(=O)=O (stereo not given) [BENZYLHYDROCHLOROTHIAZIDE]
Inhibition [1]: 8.57%
Inhibition [2]: 4.78%
Inhibition [3]: 13.54%
Inhibition [4]: 17.47%
Inhibition [5]: 3.24%
Inhibition [6]: -10.94%

O=[N+]([O-])c1ccc(NN=C(c2ccccc2)c2ccccc2)nc1
Inhibition [1]: 5.39%
Inhibition [2]: -2.58%
Inhibition [3]: 13.19%
Inhibition [4]: 5.05%
Inhibition [5]: 3.51%
Inhibition [6]: -2.84%

Cn1cnc([N+](=O)[O-])c1Sc1nc[nH]n1
Inhibition [1]: 12.64%
Inhibition [2]: 10.96%
Inhibition [3]: 6.64%
Inhibition [4]: 17.02%
Inhibition [5]: 2.6%
Inhibition [6]: -9.11%

CC1=C(O)C(=O)C(c2c(C)cc(C)c(Br)c2C)=C(O)C1=O
Inhibition [1]: 15.91%
Inhibition [2]: 1.25%
Inhibition [3]: 4.64%
Inhibition [4]: 20.53%
Inhibition [5]: 19.7%
Inhibition [6]: -3.3%

c1ccc2c(c1)nnn2-c1ccncc1
Inhibition [1]: -3.68%
Inhibition [2]: -2.01%
Inhibition [3]: -7.33%
Inhibition [4]: 4.04%
Inhibition [5]: 1.59%
Inhibition [6]: -7.26%

O=c1cc(-c2ccc(O)cc2)oc2c(O)c(O)c(O)c(O)c12
Inhibition [1]: 7.67%
Inhibition [2]: -15.85%
Inhibition [3]: 3.54%
Inhibition [4]: 11.62%
Inhibition [5]: 6.97%
Inhibition [6]: -2.27%

C=CCSc1n[nH]c(-c2cccs2)n1
Inhibition [1]: 7.65%
Inhibition [2]: 11.99%
Inhibition [3]: 1.25%
Inhibition [4]: 19.42%
Inhibition [5]: 2.69%
Inhibition [6]: -4.46%

CCS(=O)(=O)C1C(=O)N(C)C(S(=O)(=O)CC)C(=O)N1C (stereo not given)
Inhibition [1]: 23.63%
Inhibition [2]: 9.14%
Inhibition [3]: 3.65%
Inhibition [4]: 7.03%
Inhibition [5]: 1.37%
Inhibition [6]: -11.73%

O=C(O)c1cc(N2C(=O)C=CC2=O)cc(N2C(=O)C=CC2=O)c1
Inhibition [1]: -1.11%
Inhibition [2]: -6.34%
Inhibition [3]: 5.17%
Inhibition [4]: 6.14%
Inhibition [5]: 5.6%
Inhibition [6]: -4%

CCOC(=O)C(=Cc1ccc(Br)cc1)C(=O)OCC
Inhibition [1]: 4.77%
Inhibition [2]: 8.54%
Inhibition [3]: -5.6%
Inhibition [4]: 28.34%
Inhibition [5]: 19%
Inhibition [6]: -1.07%

NC(S)=Nc1cccc(Cl)c1
Inhibition [1]: 9.52%
Inhibition [2]: -8.51%
Inhibition [3]: 1.81%
Inhibition [4]: 0.23%
Inhibition [5]: 2.81%
Inhibition [6]: -2.86%

Cc1oc2c(c(C)nn2-c2ccccc2)c(=O)c1Cl
Inhibition [1]: -0.13%
Inhibition [2]: -6.85%
Inhibition [3]: 7.16%
Inhibition [4]: 9.65%
Inhibition [5]: 14.3%
Inhibition [6]: 35.87%

C=CCNC(=O)C1COc2ccccc2O1 (stereo not given)
Inhibition [1]: -8.47%
Inhibition [2]: -14.67%
Inhibition [3]: 0.51%
Inhibition [4]: 7.35%
Inhibition [5]: 1.99%
Inhibition [6]: -7.01%
